# In PubChem BioAssay (Tox21):
# Records with an inconclusive call do not appear. Where a call stands in place of a potency, no number is given. Values without a mark were called inactive. Active and inactive are the calls of the source. Unless noted, calls follow the shape of the full dose curve.
# What was measured:
# [1] = qHTS assay to identify small molecule agonists of the vitamin D receptor (VDR) signaling pathway - cell viability counter screen (AID 743224; active = well fitted curve in the direction sought with a large enough effect in the repeat runs; an effect the other way counts as inactive or inconclusive; also: nearly all actives have a fitted effect of over 50% in size; also: potency is read from the fitted curve at half-maximal effect)
# Summary of the method: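 VDR-bla cell line, quantitative HTS format; 16 h compound incubation (37C, 5% CO2); ATP-based CellTiter-Glo luminescence measured in the reporter assay wells.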
# [2] = qHTS assay to identify small molecule antagonists of the vitamin D receptor (VDR) signaling pathway - cell viability counter screen (AID 743225; active = well fitted curve in the direction sought with a large enough effect in the repeat runs; an effect the other way counts as inactive or inconclusive; also: nearly all actives have a fitted effect of over 50% in size; also: potency is read from the fitted curve at half-maximal effect)
# Summary of the method: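 VDR-bla HEK 293T cells, 4 h pre-incubation at 37C, then compound plus 1-alpha,25-dihydroxyvitamin D3 (3 nM final) for 16 h. After the beta-lactamase FRET read, CellTiter-Glo was added to the same wells; luminescence after 30 min at room temperature.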
# [3] = qHTS assay to identify small molecule agonists of the NFkB signaling pathway (AID 1159509; active = well fitted curve in the direction sought with a large enough effect in the signal ratio in the repeat runs, not every such curve was filed as active; the % refers to the signal ratio; also: series mostly up to about 61 µM)
# Summary of the method: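 NFkB-bla ME-180 cells with a beta-lactamase reporter under an NF-kB response element were plated overnight, treated with compounds in DMSO for 5 hr at 37 C, then loaded with FRET substrate for 1.5 hr at room temperature.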
# [4] = qHTS assay to identify small molecule agonists of the NFkB signaling pathway - cell viability counter screen (AID 1159515); also: series mostly up to about 61 µM; nearly all actives have a fitted effect of over 55% in size
# Summary of the method: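 Viability in NFkB-bla ME-180 cells was measured by CellTiter-Glo luminescence, 30 min room temperature, in wells already treated 5 hr with compounds and read for reporter FRET.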
# [5] = qHTS assay to identify small molecule agonists of the endoplasmic reticulum stress response signaling pathway - cell viability counter screen (AID 1159517); also: nearly all actives have a fitted effect of over 50% in size; also: potency is read from the fitted curve at half-maximal effect
# Summary of the method: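 Cells, HeLa ESRE-bla; density, 1,500/well; dosing, 5 hr at 37 C, 5% CO2; readout, CellTiter-Glo luminescence after 30 min RT.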
# [6] = target: Nuclear receptor ROR-gamma (Homo sapiens) (UniProt P51449); assay: qHTS assay to identify small molecule antagonists of the retinoid-related orphan receptor gamma (ROR-gamma) signaling pathway (AID 1159521; active = well fitted curve in the direction sought with a large enough effect in the repeat runs; an effect the other way counts as inactive or inconclusive; also: nearly all actives have a fitted effect of over 50% in size; also: potency is read from the fitted curve at half-maximal effect)
# Summary of the method: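 Tet-on RORγ CHO cells carrying a ROR response element–luciferase reporter were pretreated with compounds for 2 h, then induced with 1 uM (final) doxycycline hyclate for 16 h at 37 C. Antagonism was read as decreased ONE-Glo luminescence.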
# [7] = qHTS assay to identify small molecule agonists of the AP-1 signaling pathway - cell viability counter screen (AID 1159525); also: nearly all actives have a fitted effect of over 55% in size
# Summary of the method: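 Luminescent ATP readout (Cell Titer Glo, 30 min RT), normalised to DMSO and tetra n-octyl ammonium bromide controls. Cells were ME-180 AP-1-bla in 0.5% dialyzed FBS Opti-MEM, with a 5 h, 37 °C compound exposure.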
# [8] = qHTS assay to identify small molecule agonists of the AP-1 signaling pathway (AID 1159526)
# [9] = qHTS assay to identify small molecule antagonists of the retinoid-related orphan receptor gamma (ROR-gamma) signaling pathway - cell viability counter screen (AID 1159520; active = well fitted curve in the direction sought with a large enough effect in the repeat runs; an effect the other way counts as inactive or inconclusive; also: nearly all actives have a fitted effect of over 50% in size; also: potency is read from the fitted curve at half-maximal effect)
# Summary of the method: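 Cytotoxicity was read from cellular ATP (CellTiter-Glo luminescence) after 16 hr at 37 C with 1 uM doxycycline induction. The inducer was added 2 hr after compound transfer to Tet-on ROR gamma CHO cells.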
SMILES,Potency [1],Potency [2],Potency [3],Potency [4],Potency [5],Potency [6],Potency [7],Potency [8],Potency [9]
CC(=O)OCCN(CCOC(C)=O)c1ccc(N=Nc2ccc([N+](=O)[O-])cc2C#N)cc1,inactive,inactive,inactive,inactive,inactive,inactive,inactive,inactive,
C[C@@]12CCC[C@H]1[C@@H]1CC[C@H]3C[C@@H](O)CC[C@]3(C)[C@H]1CC2,,inactive,inactive,inactive,inactive,13.3 µM (active),inactive,,inactive
CC1(C)[C@H](C(=O)O)N2C(=O)C[C@H]2S1(=O)=O,inactive,,inactive,inactive,inactive,inactive,inactive,,inactive
COc1cc(Nc2c(C#N)cnc3cc(OCCCN4CCN(C)CC4)c(OC)cc23)c(Cl)cc1Cl,,19 µM (active),inactive,inactive,inactive,inactive,inactive,,
O=C1CCCCCCCCCCOCCCCO1,,inactive,inactive,inactive,inactive,inactive,inactive,,inactive
O=C1C(=O)c2ccccc2C(O)=C1C1CCC(c2ccc(Cl)cc2)CC1 (configuration not stated),,5.35 µM (active),inactive,inactive,inactive,7.5 µM (active),inactive,,
O=C(O)c1ccc(OCCCOc2ccc(C(=O)O)cc2)cc1,inactive,inactive,inactive,inactive,inactive,,inactive,inactive,inactive
CCOc1cccc(-n2cc(C(=O)N3CCN(c4cc(C(=O)O)c5ccccc5c4)CC3)nc2-c2ccc(C)cc2)c1,,,inactive,inactive,,,,,
CCCCN(CCCC)C(C(N)=O)c1ccc(OC)cc1 (configuration not stated),inactive,inactive,inactive,inactive,inactive,,inactive,inactive,inactive
CCCCN1CCCC1C(=O)Nc1c(C)cc(C)cc1C (configuration not stated),,inactive,inactive,inactive,inactive,,inactive,,inactive
CC(=O)[C@H]1[C@H](C#N)C[C@H]2[C@@H]3CC=C4C[C@@H](O)CC[C@]4(C)[C@H]3CC[C@@]21C,inactive,inactive,inactive,inactive,inactive,inactive,inactive,,inactive
COC(=O)C1=C(C)NC(C)=C(C(=O)O[C@@H]2CCCN(Cc3ccccc3)C2)[C@@H]1c1cccc([N+](=O)[O-])c1,inactive,inactive,inactive,inactive,inactive,,inactive,inactive,inactive
O=C1c2ccccc2C(=O)c2c(O)c(O)cc(O)c21,inactive,inactive,inactive,inactive,inactive,inactive,inactive,inactive,
CCOc1ccccc1O[C@H](c1ccccc1)[C@H]1CNCCO1,inactive,inactive,inactive,inactive,inactive,inactive,inactive,,inactive
CN1C(C(=O)Nc2ccccn2)=C(O)c2sccc2S1(=O)=O,,,inactive,inactive,inactive,inactive,inactive,,inactive
O=C(OCC(O)CO)c1ccccc1Nc1ccnc2cc(Cl)ccc12 (configuration not stated),,inactive,inactive,inactive,inactive,,inactive,inactive,
O=C1c2ccccc2C(=O)C1(O)O,inactive,inactive,inactive,inactive,49.2 µM (active),,inactive,,61.4 µM (active)
CCCCCC[C@@H](O)C/C=C\CCCCCCCC(=O)O,inactive,,inactive,inactive,inactive,,inactive,,inactive
C/C=C(/C(=C/C)c1ccc(O)cc1)c1ccc(O)cc1,inactive,inactive,inactive,inactive,inactive,inactive,,inactive,
C/C=C/C=C/C=O,inactive,inactive,inactive,inactive,inactive,,inactive,,inactive
CCOC(=O)OC(C)OC(=O)[C@@H]1N2C(=O)[C@@H](NC(=O)[C@H](N)c3ccccc3)[C@H]2SC1(C)C (some centres not stated),inactive,inactive,inactive,inactive,inactive,inactive,inactive,,inactive
O=[N+]([O-])c1ccc(Nc2ccc(Nc3ccccc3)c(S(=O)(=O)O)c2)c([N+](=O)[O-])c1,inactive,inactive,inactive,inactive,inactive,inactive,,,inactive
O=C1NCCN1CCO,inactive,inactive,inactive,inactive,inactive,,inactive,inactive,inactive
C=C1c2cccc(O)c2C(O)=C2C(=O)[C@]3(O)C(O)=C(C(N)=O)C(=O)[C@@H](N(C)C)[C@@H]3[C@@H](O)[C@H]12,inactive,inactive,inactive,inactive,inactive,,inactive,inactive,inactive
C[C@H]1c2cccc(O)c2C(O)=C2C(=O)[C@]3(O)C(O)=C(C(N)=O)C(=O)[C@@H](N(C)C)[C@@H]3[C@@H](O)[C@@H]21,inactive,inactive,inactive,inactive,inactive,29.8 µM (active),inactive,,
C=C(C)C(=O)OCCOCCOC(=O)C(=C)C,inactive,inactive,inactive,inactive,inactive,,inactive,inactive,inactive
OC[C@H]1O[C@@H](n2cnc3c(=S)nc[nH]c32)[C@H](O)[C@@H]1O,7.5 µM (active),8.49 µM (active),inactive,inactive,inactive,,inactive,inactive,inactive
CCOc1ccc(Cc2nccc3cc(OCC)c(OCC)cc23)cc1OCC,inactive,inactive,inactive,inactive,inactive,7.5 µM (active),inactive,inactive,
O=C(Nc1cccc2c(=O)cc(-c3nn[nH]n3)oc12)c1ccc(OCCCCc2ccccc2)cc1,,,inactive,inactive,inactive,,,,inactive
